Experimental data: the supplement of paper PMC10849652
The full data set covers some 7,900 targets. This sample favours those with a hit. About 0.6% of all pairs of compound and target were hits.

What was measured:
Experiment in all cases: log2 fold change, soluble protein after heating vs DMSO (PISA); higher = thermal stabilisation; K562 cells, 10 uM, 30 min; active = over 0.2 and 3.5 SD of the protein, either way, in both replicates (recomputed)
saracatinib = compound: CN1CCN(CCOc2cc(OC3CCOCC3)c3c(Nc4c(Cl)ccc5c4OCO5)ncnc3c2)CC1 [saracatinib]
Outline: (§1)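 K562 cells at 2×10^6 cells/mL were treated with 10 μM compound for 30 min. Aliquots were heated for 3 min across 48°C-58°C, pooled, and extracted in PBS with 0.5% NP-40 at 4°C; soluble protein was the supernatant after 21,000xg for 90 min. Soluble protein was quantified by TMTpro 16plex LC-MS/MS with channel sums equalised, and reported as log2 fold change in thermal stability against DMSO controls, with values from duplicates.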

sotrastaurin = compound: CN1CCN(c2nc(C3=C(c4c[nH]c5ccccc45)C(=O)NC3=O)c3ccccc3n2)CC1 [sotrastaurin]
Outline: as §1

alvocidib = compound: CN1CC[C@H](c2c(O)cc(O)c3c(=O)cc(-c4ccccc4Cl)oc23)[C@H](O)C1 [alvocidib]
Outline: as §1

Tubastatin A = compound: CN1CCc2c(c3ccccc3n2Cc2ccc(C(=O)NO)cc2)C1 [Tubastatin A]
Outline: as §1

[1] = compound: CNC(=O)C1=CC=CC=C1NC2=NC(=NC=C2Cl)NC3=C(C=C(C=C3)N4CCOCC4)OC
Outline: as §1

defactinib = compound: CNC(=O)c1ccc(Nc2ncc(C(F)(F)F)c(NCc3nccnc3N(C)S(C)(=O)=O)n2)cc1 [defactinib]
Outline: as §1

rucaparib = compound: CNCc1ccc(-c2[nH]c3cc(F)cc4c3c2CCNC4=O)cc1 [rucaparib]
Outline: as §1

[2] = compound: CNc1nc(-c2ccc3c(N)n[nH]c3c2)cc(N2C[C@@H](C(=O)NC3CCCCC3)CC[C@H]2C)n1
Outline: as §1

encorafenib = compound: COC(=O)N[C@@H](C)CNc1nccc(-c2cn(C(C)C)nc2-c2cc(Cl)cc(NS(C)(=O)=O)c2F)n1 [encorafenib]
Outline: as §1

[3] = compound: COC(=O)[C@H](CCSC)NC(=O)C1=C(C=C(C=C1)NC[C@H](CS)N)C2=CC=CC=C2
Outline: as §1

[4] = compound: COC1=CC=C(C=C1)CN2C=CC3=C2C=C(C=C3)C(=O)NO
Outline: as §1

filanesib = compound: CON(C)C(=O)N1N=C(c2cc(F)ccc2F)S[C@@]1(CCCN)c1ccccc1 [filanesib]
Outline: as §1

zotarolimus = compound: CO[C@H]1C[C@@H]2CC[C@@H](C)[C@@](O)(O2)C(=O)C(=O)N2CCCC[C@H]2C(=O)O[C@H]([C@H](C)C[C@@H]2CC[C@H](n3cnnn3)[C@H](OC)C2)CC(=O)[C@H](C)/C=C(\C)[C@@H](O)[C@@H](OC)C(=O)[C@H](C)C[C@H](C)/C=C/C=C/C=C/1C [zotarolimus]
Outline: as §1

idasanutlin = compound: COc1cc(C(=O)O)ccc1NC(=O)[C@@H]1N[C@@H](CC(C)(C)C)[C@](C#N)(c2ccc(Cl)cc2F)[C@H]1c1cccc(Cl)c1F [idasanutlin]
Outline: as §1

alisertib = compound: COc1cc(Nc2ncc3c(n2)-c2ccc(Cl)cc2C(c2c(F)cccc2OC)=NC3)ccc1C(=O)O [alisertib]
Outline: as §1

[5] = compound: COc1cc2nc(-c3cc(F)ccc3O)nc(N[C@@H]3CNC[C@H]3C(C)(C)O)c2cc1OC
Outline: as §1

gefitinib = compound: COc1cc2ncnc(Nc3ccc(F)c(Cl)c3)c2cc1OCCCN1CCOCC1 [gefitinib]
Outline: as §1

[6] = compound: COc1cccc2cc(-c3nc([C@H]4CC[C@H](C(=O)O)CC4)n4ncnc(N)c34)[nH]c12
Outline: as §1

lapatinib = compound: CS(=O)(=O)CCNCc1ccc(-c2ccc3ncnc(Nc4ccc(OCc5cccc(F)c5)c(Cl)c4)c3c2)o1 [lapatinib]
Outline: as §1

pictilisib = compound: CS(=O)(=O)N1CCN(Cc2cc3nc(-c4cccc5[nH]ncc45)nc(N4CCOCC4)c3s2)CC1 [pictilisib]
Outline: as §1

Measured: log2 fold change

RPS15 (UniProt P62841)
inactive: saracatinib -0.02 | sotrastaurin 0.07 | alvocidib 0.325 | Tubastatin A 0.087 | [1] 0.04 | defactinib 0.233 | rucaparib 0.226 | [2] 0.061 | encorafenib 0.028 | [3] 0.06 | [4] 0.086 | filanesib 0.192 | zotarolimus -0.082 | idasanutlin 0.049 | alisertib -0.107 | [5] 0.027 | gefitinib 0.008 | [6] -0.147 | lapatinib -0.01 | pictilisib -0.054

RAP2C (UniProt Q9Y3L5)
Chain of UniProt Q9Y3L5 (Q9Y3L5 whole entry, looked up): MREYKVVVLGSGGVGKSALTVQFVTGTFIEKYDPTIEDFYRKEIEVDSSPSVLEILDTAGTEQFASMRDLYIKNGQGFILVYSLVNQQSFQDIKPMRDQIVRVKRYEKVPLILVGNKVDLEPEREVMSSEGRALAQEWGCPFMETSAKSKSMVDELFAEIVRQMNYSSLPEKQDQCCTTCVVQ
active: pictilisib -0.799
inactive: saracatinib 0.04 | sotrastaurin 0.026 | alvocidib -0.009 | Tubastatin A -0.014 | [1] -0.058 | defactinib -0.044 | rucaparib -0.003 | [2] -0.054 | encorafenib -0.041 | [3] 0.01 | filanesib -0.011 | zotarolimus -0.031 | idasanutlin 0.008 | alisertib -0.073 | [5] 0.016 | gefitinib -0.01 | [6] 0.031 | lapatinib 0.1

SCO2 (UniProt O43819)
Chain of UniProt O43819 (O43819 whole entry, looked up): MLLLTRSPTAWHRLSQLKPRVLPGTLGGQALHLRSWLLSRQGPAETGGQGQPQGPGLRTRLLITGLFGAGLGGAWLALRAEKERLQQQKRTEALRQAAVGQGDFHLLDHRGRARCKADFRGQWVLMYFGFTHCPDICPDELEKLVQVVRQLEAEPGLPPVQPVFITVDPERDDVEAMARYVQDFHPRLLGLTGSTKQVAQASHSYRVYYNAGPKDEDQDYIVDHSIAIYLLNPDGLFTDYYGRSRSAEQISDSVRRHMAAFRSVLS
inactive: saracatinib 0.034 | sotrastaurin 0.087 | alvocidib 0.006 | Tubastatin A 0.016 | [1] -0.042 | defactinib 0.017 | rucaparib 0.087 | [2] -0.004 | encorafenib 0.003 | [3] -0.124 | [4] -0.078 | filanesib 0.039 | zotarolimus 0.057 | idasanutlin -0.099 | alisertib -0.103 | [5] -0.097 | [6] 0.117 | lapatinib 0 | pictilisib -0.015

RABGAP1L isoform 5 (UniProt Q5R372)
inactive: saracatinib -0.027 | sotrastaurin 0.017 | alvocidib -0.053 | Tubastatin A -0.056 | [1] -0.014 | [2] -0.071 | [4] 0.117 | filanesib 0.108 | zotarolimus -0.008 | idasanutlin 0.05 | alisertib -0.071 | [5] 0.065 | gefitinib -0.097 | [6] 0.007 | lapatinib -0.027

RPS2 (UniProt P15880)
inactive: saracatinib -0.058 | sotrastaurin 0 | alvocidib 0.25 | Tubastatin A 0.059 | [1] 0.064 | defactinib 0.261 | rucaparib 0.153 | [2] 0.081 | encorafenib 0.07 | [3] 0.042 | [4] -0.049 | filanesib 0.214 | zotarolimus -0.013 | idasanutlin 0.114 | alisertib -0.1 | [5] -0.027 | gefitinib -0.05 | [6] -0.184 | lapatinib 0.094 | pictilisib -0.143

RALY (UniProt Q9UKM9)
Chain of UniProt Q9UKM9 (Q9UKM9 whole entry, looked up): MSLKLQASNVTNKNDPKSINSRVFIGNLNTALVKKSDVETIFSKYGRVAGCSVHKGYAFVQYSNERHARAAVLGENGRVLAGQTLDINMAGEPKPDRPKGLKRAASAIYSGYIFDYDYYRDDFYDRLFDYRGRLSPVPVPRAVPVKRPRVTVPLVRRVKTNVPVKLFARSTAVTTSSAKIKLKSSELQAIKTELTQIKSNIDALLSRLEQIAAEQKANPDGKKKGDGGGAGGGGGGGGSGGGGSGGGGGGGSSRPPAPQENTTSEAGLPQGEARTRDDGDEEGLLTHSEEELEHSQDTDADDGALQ
active: idasanutlin 0.72
inactive: saracatinib -0.091 | sotrastaurin -0.031 | alvocidib 0.041 | Tubastatin A 0.226 | [1] -0.01 | defactinib 0.089 | rucaparib 0.221 | [2] 0.066 | encorafenib 0.073 | [3] -0.021 | [4] -0.038 | filanesib 0.216 | zotarolimus 0.055 | alisertib 0.041 | [5] -0.152 | gefitinib -0.099 | [6] -0.148 | lapatinib 0.22 | pictilisib -0.02

RPS9 (UniProt P46781)
inactive: saracatinib -0.044 | sotrastaurin -0.015 | alvocidib 0.237 | Tubastatin A 0.119 | [1] 0.083 | defactinib 0.226 | rucaparib 0.108 | [2] 0.095 | encorafenib 0.118 | [3] -0.027 | [4] -0.036 | filanesib 0.237 | zotarolimus 0.032 | idasanutlin 0.098 | alisertib -0.101 | [5] -0.083 | gefitinib -0.055 | [6] -0.211 | lapatinib 0.084 | pictilisib -0.195

RSL1D1 (UniProt O76021)
active: defactinib 0.83
inactive: saracatinib -0.086 | sotrastaurin 0.05 | alvocidib 0.481 | Tubastatin A 0.06 | [1] 0.004 | rucaparib 0.359 | [2] 0.097 | encorafenib 0.117 | [3] 0.079 | [4] -0.094 | filanesib 0.543 | zotarolimus 0.055 | idasanutlin 0.363 | alisertib -0.202 | [5] 0.181 | gefitinib -0.031 | [6] -0.065 | lapatinib 0.181 | pictilisib -0.013

RNPS1 (UniProt Q15287)
Chain of UniProt Q15287 (Q15287 whole entry, looked up): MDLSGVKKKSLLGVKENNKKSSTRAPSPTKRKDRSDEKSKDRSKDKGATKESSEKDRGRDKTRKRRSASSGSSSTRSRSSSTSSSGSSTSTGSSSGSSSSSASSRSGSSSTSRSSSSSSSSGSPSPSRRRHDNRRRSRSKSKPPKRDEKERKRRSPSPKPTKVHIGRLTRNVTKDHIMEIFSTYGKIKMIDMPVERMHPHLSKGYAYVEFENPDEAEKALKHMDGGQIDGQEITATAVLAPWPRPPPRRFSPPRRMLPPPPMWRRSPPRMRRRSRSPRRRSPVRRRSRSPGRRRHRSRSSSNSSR
inactive: saracatinib 0.036 | sotrastaurin 0.013 | alvocidib -0.016 | Tubastatin A 0.107 | [1] -0.243 | defactinib -0.067 | rucaparib 0.023 | [2] -0.026 | encorafenib -0.033 | [3] -0.019 | [4] 0.062 | filanesib 0.13 | zotarolimus -0.014 | idasanutlin 0.274 | alisertib 0.024 | [5] -0.073 | gefitinib 0.04 | [6] -0.005 | lapatinib 0.075 | pictilisib -0.001
